Screening data from PubChem.
FBA Mtb inh = inhibits M. tuberculosis FBA enzyme; AID 588726; P9WQA3; inhibition, % at 1 µM; hit rate 2.3% among 360,000; purified M. tuberculosis FBA, fluorescence read-out; in the data active = inhibition above about 27%;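 note: 0% = vehicle and 100% = reference inhibitor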
Target sequence (P9WQA3 whole entry, looked up): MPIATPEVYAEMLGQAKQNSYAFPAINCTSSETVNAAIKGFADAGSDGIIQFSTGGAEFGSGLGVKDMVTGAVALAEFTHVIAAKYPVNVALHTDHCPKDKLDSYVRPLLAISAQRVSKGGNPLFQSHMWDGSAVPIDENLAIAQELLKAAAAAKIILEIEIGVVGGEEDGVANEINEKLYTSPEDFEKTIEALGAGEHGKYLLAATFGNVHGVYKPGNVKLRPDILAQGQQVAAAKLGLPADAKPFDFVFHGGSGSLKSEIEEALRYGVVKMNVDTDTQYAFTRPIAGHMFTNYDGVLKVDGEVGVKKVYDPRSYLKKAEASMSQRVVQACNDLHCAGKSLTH
GDH-TPI inh = inhibits GDH-TPI coupling enzymes, artifact for Mtb FBA screen. GDH-TPI coupled enzyme counterscreen, NADH absorbance. inhibition, % at 4.8 µM. hit rate 1.2% among 360,000. AID 588335; in the data active = inhibition above about 30%;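 note: 0% = DMSO wells and 100% = wells lacking the enzyme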
BH1578 lux ind = quorum light induction in luxS cqsA deficient V. cholerae. hit rate 0.16% among 350,000. V. cholerae BH1578 lux reporter, luminescence, 6 h. activation, % at 18.7 µM; in the data active = activation mostly above about 9.7%, no sharp cut-off
Mtb BioA inh = BioA (M. tuberculosis) enzyme inhibition | purified M. tuberculosis BioA enzyme, plate reader | inhibition, % at 9.99 µM | hit rate 0.096% among 360,000; in the data active = inhibition above about 40%
* hit, by the source's call; i = inactive; . = no result shown; + = active, no number. Hits are enriched below; roughly 3% of the tested compounds scored in any of these assays.

SMILES	FBA Mtb inh	GDH-TPI inh	BH1578 lux ind	Mtb BioA inh
C=CCc1c(O)c(CC)cc2c(C)cc(=O)oc12	+	11	-2	.
N#Cc1c(-c2ccc(Cl)cc2)c(C#N)c(=O)n(N)c1N	-4	33*	0	.
COc1cc2sc(-c3ccc(S(C)(=O)=O)cc3)c(-c3ccc4c(c3)OCO4)c2cc1OC	32*	16	1	0
COc1ccccc1NC(=O)COC(=O)C1CCCC1	2	-4	i	-2
COc1ccc2c(CC(=O)NCc3ccc4c(c3)OCO4)coc2c1	1	11	i	-1
O=C(NNC(=O)c1ccc2ccccc2c1)Nc1ccc(F)cc1	-2	2	i	-2
C[C@H]1CCCCO[C@@H](CN(C)S(=O)(=O)c2cn(C)cn2)[C@@H](C)CN([C@@H](C)CO)C(=O)c2cc(NS(=O)(=O)c3ccc(Cl)cc3)ccc2O1	.	.	.	0
CO[C@H]1CN(C)C(=O)c2ccc(NC(=O)c3cnccn3)cc2OC[C@H](C)NC[C@H]1C	.	.	.	-1
COc1ccc2c(c1)cc(C(=O)N/N=C/c1c(O)c(C(=O)O)cc3ccccc13)n2C	-2	32*	-8	0
CN(C)CCCNC(=O)/C(=C/c1ccc(-c2ccc([N+](=O)[O-])cc2)o1)NC(=O)c1ccccc1	-4	31*	0	11
O=S(=O)(Nc1nc2ccccc2nc1NCC1CCCO1)c1ccccc1 (centres undefined)	7	41*	0	.
COc1ccc(C)cc1NC(=O)ON=C1CCCCC1	0	.	.	.
COCC(=O)Nc1ccc2c(c1)[C@H]1C[C@@H](CC(=O)NCc3ccccn3)O[C@@H](CO)[C@H]1O2	.	.	.	0
CCCCCNc1nc2ccccc2nc1NS(=O)(=O)c1cccs1	2	31*	i	2
COc1ccc(OC)c(/C=C2\Oc3cc(OCC(=O)N4CC(O)C[C@H]4C(=O)O)ccc3C2=O)c1 (some centres undefined)	-6	40*	-1	1
Cc1ccc(-c2csc(/C(C#N)=C(\O)CN3CCN(C(=O)c4ccco4)CC3)n2)cc1	0	31*	.	2
CC(=O)c1ccc(N2CCN(C(=O)c3ccco3)CC2)c(F)c1	3	11	0	21
O=C(C[C@H]1CC[C@H]2[C@@H](COC[C@H](O)CN2Cc2cc(F)ccc2F)O1)N[C@@H]1CCN(Cc2ccccc2)C1	.	.	.	-2
C[C@@H]1CN([C@H](C)CO)C(=O)Cc2cc(NC(=O)C3CCCCC3)ccc2O[C@@H]1CN(C)C(=O)Nc1ccc(F)cc1	.	.	.	0
C=C(C)COc1ccc2c(C)c(CC(=O)N3C[C@H]4C[C@@H](C3)c3cccc(=O)n3C4)c(=O)oc2c1C	124*	12	0	0
CCCN1C[C@@H](C)[C@H](OC)CN(C)C(=O)c2cc(NC(=O)C3CC3)ccc2OC[C@H]1C	.	.	.	3
O=C1NC(c2ccccc2)=C(c2nc3ccccc3s2)C(c2ccccc2)N1 (centres undefined)	0	34*	1	-1
CSc1nc(=S)c2[nH]c(=S)[nH]c2[nH]1	-2	33*	2	-1
CCOc1cc(/C=N/N=C(N)N)ccc1OCc1ccc(Cl)cc1	0	0	0	3
Cc1c(C)n(Cc2ccccc2)c2ncnc(NCCCO)c12	3	7	1	.
SMILES	FBA Mtb inh	GDH-TPI inh	BH1578 lux ind	Mtb BioA inh
COc1ccc2oc(=O)c(-c3nc4ccccc4o3)cc2c1	27	20	0	.
C[C@@H]1CN([C@@H](C)CO)C(=O)Cc2cc(NC(=O)Cc3cn(C)c4ccccc34)ccc2O[C@H]1CN(C)Cc1ccc(Oc2ccccc2)cc1	.	.	.	-3
CC(=O)N(C)C[C@@H]1Oc2cc(C3=CCCC3)ccc2S(=O)(=O)N([C@@H](C)CO)C[C@@H]1C	.	.	.	-2
Cn1cc(C(=O)N/N=C/C(Br)=C/c2ccccc2)ccc1=O	2	44*	0	.
COc1ccc(CNC(=O)COc2cc3c(c4oc(=O)cc(C)c24)CCC(C)(C)O3)c(OC)c1	34*	12	0	-1
O=C(O)COc1ccccc1/C=C1\SC(=S)N(/N=C/c2ccccc2O)C1=O	-6	24	0	-3
Cn1c(=O)c(N=O)c(N)n(Cc2ccccc2)c1=S	-1	32*	-11	0
CC(=O)Nc1sc(N/N=C\c2ccc(O)cc2)nc1-c1cccs1	-1	44*	-1	.
COc1ccc(S(=O)(=O)N(C)C[C@H]2OCCCC[C@H](C)Oc3ccc(NC(=O)NC4CCCCC4)cc3C(=O)N([C@H](C)CO)C[C@H]2C)cc1	.	.	.	2
Cc1ccc(C(=O)NCCc2ccccc2)cc1	1	1	i	6
CCCN1C[C@@H](C)[C@H](OC)CN(C)C(=O)c2cc(NS(=O)(=O)c3cn(C)cn3)ccc2OC[C@@H]1C	.	.	.	2
CCC(C)NCCOc1ccc(Br)cc1 (centres undefined)	-12	-3	2	.
Cc1noc(C)c1S(=O)(=O)Nc1ccc2c(c1)C(=O)N([C@H](C)CO)C[C@H](C)[C@H](CN(C)C(=O)Nc1ccccc1)O2	.	.	.	0
O=C(Nc1nc2c(F)cccc2s1)c1ccco1	6	36*	i	-6
O=C(Nc1ccc2c(c1)[C@H]1C[C@H](CC(=O)N3CCCCC3)O[C@H](CO)[C@H]1O2)c1ccc2c(c1)OCO2	.	.	.	1
COc1cccc(-n2c([S-])c(C(=O)Nc3ccc(S(=O)(=O)N4CCOCC4)cc3)[n+]3cc(C(N)=O)ccc23)c1	-3	31*	0	-2
COc1cc(NC(=O)c2ccco2)c(OC)cc1NC(=O)Nc1ccc(Cl)cc1	7	31*	-5	-2
Cc1c(Cl)c(=O)oc2cc(OCC(=O)NCc3cccs3)ccc12	37*	14	0	.
CCN(CC)CCCN(Cc1cc2cc(OC)c(OC)cc2[nH]c1=O)C(=O)Nc1ccccc1	13	14	2	-1
CC(=O)N(C)C[C@H]1Oc2ncc(C#Cc3ccccc3)cc2C(=O)N([C@H](C)CO)C[C@H]1C	.	.	.	-1
CCc1ccc(/C=C/C(=O)C2C(=O)c3ccccc3C2=O)cc1	-1	39*	i	.
COc1cccc(Cn2c3ccc(NC(=O)Cc4cc(OC)ccc4OC)cc3c(=O)n2C)c1	152*	3	i	-1
Cc1cc(N2CCC(C)CC2)nc(-c2ccccc2O)n1	7	38*	0	.
COc1ccc(/C=N/Nc2cc(C)nc(N3CCOCC3)n2)c(OC)c1	-3	48*	-1	-3
CC(C)C#Cc1cnc2c(c1)C(=O)N([C@H](C)CO)C[C@@H](C)[C@H](CN(C)Cc1ccccn1)O2	.	.	.	0
O=S(=O)(c1ccccc1)N1N=C(c2cccs2)CC1c1ccc(Br)cc1 (centres undefined)	9	8	0	-3
O=C(Nc1ccc2c(c1)OCCO2)c1ccc(Br)c(S(=O)(=O)N2CCOCC2)c1	-5	36*	0	1
Cc1nc(N2CCOCC2)c2c(C)c(C(=O)Nc3ccc(F)cc3F)sc2n1	1	38*	i	0
O=C(C[n+]1cccc2ccccc21)c1ccc(Cl)cc1	125*	10	-1	2
Cc1ccc(S(=O)(=O)Nc2ccc3c(c2)C(=O)N(C)[C@@H]2CC[C@@H](CC(=O)O)O[C@@H]2CO3)cc1	.	.	.	-1
